# Test results taken from PubChem BioAssay (NCATS).
# Records with an inconclusive call do not appear. Where a call stands in place of a potency, no number is given. Activity calls are given as the source filed them. Calls follow the shape of the full dose curve.
# Assay: Primary qHTS for Vero E6 cytotoxicity: counterscreen for inhibitors of SARS-S pseudo-typed particle cell entry (AID 1479150)
# Conditions: cell viability; series mostly up to 57.1 µM
row,SMILES,Potency
1,Nc1ccc(S(=O)(=O)Nc2ccccn2)cc1,inactive
2,O=S(=O)(O)c1ccc2nc(-c3ccccc3)[nH]c2c1,inactive
3,CC(CN(C)C)C(C)(O)Cc1ccc(Cl)cc1 (stereo unspecified),inactive
4,CO[C@@]1(NC(=O)Cc2cccs2)C(=O)N2C(C(=O)O)=C(COC(N)=O)CS[C@@H]21,inactive
5,Nc1ncnc2c1ncn2[C@@H]1O[C@H](CO)[C@@H](O)[C@H]1O,inactive
6,C[C@@H]1[C@H](O)[C@@H](C)/C=C/C=C\C=C\C=C\C=C\C=C\C=C\[C@H](O[C@@H]2O[C@H](C)[C@@H](O)[C@H](N)[C@@H]2O)C[C@@H]2O[C@](O)(C[C@@H](O)C[C@@H](O)[C@H](O)CC[C@@H](O)C[C@@H](O)CC(=O)O[C@H]1C)C[C@H](O)[C@H]2C(=O)O (stereo in doubt),inactive
7,CC(=O)CC/C=C(\C)CC/C=C(\C)CC/C=C(\C)CCC=C(C)C,inactive
8,CC(C)OC(=O)OCOP(=O)(CO[C@H](C)Cn1cnc2c(N)ncnc21)OCOC(=O)OC(C)C,inactive
9,Cc1c(F)c(N2CCNC(C)C2)cc2c1c(=O)c(C(=O)O)cn2C1CC1 (stereo unspecified),inactive
10,O=S(=O)(O)c1ccc(O)cc1,inactive
11,N#Cc1ccc(C(c2ccc(C#N)cc2)n2cncn2)cc1,inactive
12,O=c1[nH]c(=O)n([C@H]2CCCO2)cc1F,inactive
13,Cc1nnc(NS(=O)(=O)c2ccc(N)cc2)s1,inactive
14,COc1ccc2cccc(CCNC(C)=O)c2c1,inactive
15,O=C(O)Cc1sc(-c2ccccc2)nc1-c1ccc(Cl)cc1,inactive
16,O=C(CO)[C@@H](O)[C@H](O)[C@@H](O)CO,inactive
